D3 antag: D3 dopamine receptor (human) antagonism. P35462. D3R cells, DiscoveRx beta-arrestin luminescence, antagonist mode; active compounds read low. max response, negative = inhibition, %. actives 2.5% (n = 360,000). AID 652054; in the data active means max response below about -50%; inconclusive means no clear call, values can overlap the other calls; further: on the % scale 0 is the no-effect control and ±100 the full control effect
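Cells expressing the human receptor were seeded at 1500 cells/well, incubated overnight at 37 degrees C in 5% CO2, then exposed to library compounds with dopamine controls for 90 minutes at 37 degrees C before luminescent detection.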
D1 agonist: activates the human D1 dopamine receptor | P21728 | HEK293 T-REx D1 cells, calcium flux, agonist mode | activation, % at 2 µM | actives 1% (n = 360,000); in the data active means activation above about 30%; further: 0% is about no effect
Target sequence (P21728 whole entry, looked up): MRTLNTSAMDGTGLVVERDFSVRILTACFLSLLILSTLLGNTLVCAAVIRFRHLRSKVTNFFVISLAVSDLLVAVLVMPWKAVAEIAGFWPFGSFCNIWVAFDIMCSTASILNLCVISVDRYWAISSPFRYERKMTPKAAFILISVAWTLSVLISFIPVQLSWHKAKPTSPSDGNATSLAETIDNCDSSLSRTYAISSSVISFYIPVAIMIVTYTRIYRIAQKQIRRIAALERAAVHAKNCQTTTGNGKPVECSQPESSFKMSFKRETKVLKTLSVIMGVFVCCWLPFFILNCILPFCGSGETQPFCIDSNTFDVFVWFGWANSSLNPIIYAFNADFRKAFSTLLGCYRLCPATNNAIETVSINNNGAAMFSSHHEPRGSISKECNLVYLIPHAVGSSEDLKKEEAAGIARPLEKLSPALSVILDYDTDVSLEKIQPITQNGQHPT
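Tetracycline-induced HEK293 TREx D1 cells, force-coupled to calcium signalling, were dye-loaded with a no-wash calcium kit. Compound was pin-added after a 10 s baseline. Fluorescence was read kinetically at 1 cycle/s for 180 s, with calcium rises flagged as agonism.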
D1 potentiator: enhances dopamine response at the human D1 receptor; HEK293 TREx D1 cells, calcium flux, dopamine EC20 potentiation; potentiation, % at 10 µM; actives 0.036% (n = 360,000); AID 504651; in the data active means potentiation above about 30%; further: 0% is about no effect
DRD3 agonist: activates the human D3 dopamine receptor; AID 652048; D3R DiscoveRx beta-arrestin cells, luminescence, 90 min; max activation, %; actives 0.58% (n = 410,000); P35462; in the data active means max activation above about 30%; further: 0% is about no effect
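Agonist-mode cell screen: cells plated at 1500/well and incubated overnight at 37 °C, then exposed to library compounds for 90 min at 37 °C. Detection reagent was added for 30–60 min at room temperature, and luminescence was read.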
D1 antagonist: human D1 dopamine receptor antagonism. AID 504652. P21728. actives 3.2% (n = 360,000). activity change, negative = inhibition, % at 10 µM. HEK293 TREx D1 cells, calcium flux, dopamine EC80; active compounds read low; in the data active means activity change below about -30%; further: on the % scale 0 is the no-effect control and ±100 the full control effect
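Kinetic fluorescence of a calcium dye serves as the read-out. D1-expressing Hek293 Trex cells, induced overnight at 30 C, are exposed to compound for 180 s before an EC80 dopamine addition, then read 180 s further.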
Active calls of the source: *; ? = inconclusive; nt = no result shown; + = active, no number. Compounds with a hit are over-represented: about 6.1% of the library has one in this group of screens.

SMILES	D3 antag	D1 agonist	D1 potentiator	DRD3 agonist	D1 antagonist
CCOc1ccc(C2C(C(=O)Nc3ccc(C)cc3C)=C(C)Nc3c(C(=O)Nc4ccc(C)cc4)cnn32)cc1OC (stereo unspecified)	nt	2.3	-1.9	5.5	2.7
CCOc1ccc(-c2csc(NC(=O)C3CCCO3)n2)cc1 (stereo unspecified)	30.3	2.3	-1.7	0.5	-54.5*
COC(=O)c1ccc2nc(C)cc(Nc3ccccc3C)c2c1	-10.2	3.4	-1.9	-5.8	-32.8*
Cc1cccnc1CCNC(=O)c1ccc(OC2CCN(Cc3ccccn3)CC2)cc1	-12.9	7.0	-2.6	-4.7	-2.4
COc1cc(OC)c(CNC2CCCCCC2)cc1Br	-62.5*	61.9*	-12.4	-21.7	-11.0
COC(=O)c1cc2oc(C)cc2n1Cc1c(C)cc(C)cc1C	nt	1.3	2.0	3.7	11.8
COc1ccc(C(CNC(=O)c2ccc(C)c(S(=O)(=O)N3CCOCC3)c2)N2CCCC2)cc1 (stereo unspecified)	-71.5*	nt	nt	-19.1	nt
CN1CCN(C(c2ccc(Cl)cc2)c2cc(Cl)c3cccnc3c2O)CC1 (stereo unspecified)	-98.5*	5.4	4.5	-22.3	7.3
CCOC(=O)CSc1nc2ccc(NC(=O)c3ccccc3)cc2s1	nt	4.1	0.1	0.6	3.5
COc1cccc(CN2CCN(C3CCN(c4ccccc4C)CC3)CC2CCO)c1 (stereo unspecified)	-59.6*	10.7	-4.8	-4.8	-5.9
Cc1ccc(NC(=O)c2ccc3c(O)c(S(=O)(=O)c4ccc(Cl)cc4)c(=O)[nH]c3c2)cc1	nt	4.5	1.1	-6.7	6.3
Cc1cc(C)n(CC(=O)N/N=C/c2cc([N+](=O)[O-])ccc2O)n1	-56.3*	2.3	-1.6	-12.5	5.8
COc1ccccc1OC(C)C(=O)Nc1ccc(-c2nc3ccccc3s2)cc1 (stereo unspecified)	nt	1.9	-0.1	-6.8	-1.2
COc1ccc(OC)c(CNc2ncc(-c3ccc(Cl)cc3)n2C)c1	nt	-1.1	-5.0	-12.9	4.4
Cc1ccsc1/C=N/n1c(-c2ccco2)n[nH]c1=S	-59.0*	2.0	-1.8	-3.9	3.8
O=C(C[n+]1cc(-c2ccc(F)cc2)n2c1CCC2)Nc1nc(-c2ccccc2)cs1	-11.4	1.5	3.8	-10.9	-8.9
COc1ccc(C(=O)NC2CC2)cc1OC1CCN(Cc2cc(C)c(C)cc2C)CC1	-2.3	0.9	-15.7	2.2	-85.7*
CSc1nnc(C)c(/C=C/NOCc2ccc(Cl)cc2)n1	4.8	1.8	-2.8	0.0	-12.2
COc1ccc(S(=O)(=O)N2CCN(CCCOc3ccc(F)cc3)CC2)cc1OC	-12.4	7.2	-6.7	-14.0	-15.6
CCCCc1cc(=O)oc2cc(C)c(CN3CCCC3)c(O)c12	15.8	0.2	-4.8	30.4*	5.4
O=[N+]([O-])c1ccc(/C=N/NC(=S)Nc2ccccc2F)o1	?	3.5	-4.0	5.7	-53.1*
CCCCN(CCCC)CC(O)c1cc(Cl)cc2c1-c1ccc(Cl)cc1/C2=C/c1ccc(Cl)cc1 (stereo unspecified)	nt	nt	nt	6.8	nt
O=C(NCc1ccco1)C1CCN(C(=O)c2ccc([N+](=O)[O-])cc2)CC1	-15.3	3.0	-9.1	-5.3	-44.7*
O=c1[nH]ncc(N/N=C\c2cccnc2)c1Cl	9.3	1.9	-23.2	-7.0	-0.5
NC(=O)CSc1nnc(NC(=O)c2ccc(S(=O)(=O)N3CCOCC3)cc2)s1	-0.7	0.9	-4.3	-1.5	-24.1
SMILES	D3 antag	D1 agonist	D1 potentiator	DRD3 agonist	D1 antagonist
CCOc1ccc(NS(=O)(=O)c2c(C)nc3sccn3c2=O)cc1	15.7	6.8	-10.3	5.2	-33.8*
CCOC(=O)C1(CCOc2ccccc2)CCN(Cc2ccc(-n3cccn3)cc2)CC1	-71.0*	14.0	3.2	0.8	-9.7
O=C(CN1C(=O)COc2ccc(S(=O)(=O)N3CCOCC3)cc21)N1CCN(c2ccccc2)CC1	nt	0.6	2.0	2.1	2.7
CCOC(=O)C(c1ccccc1)C(Nc1cc(C(F)(F)F)cc(C(F)(F)F)c1)c1ccccn1 (stereo unspecified)	-16.8	2.1	-2.0	37.8*	-10.6
CSc1ccc(S(=O)(=O)NCCOc2ccccc2C)cc1	-9.5	8.7	-6.8	-10.6	-31.1*
CCOC(=O)C(C)Sc1nnc2ccc3ccccc3n12 (stereo unspecified)	nt	-0.7	3.2	4.7	-7.5
CC(NCCOCCOc1ccccc1)c1ccccc1 (stereo unspecified)	-2.3	5.6	-5.8	-8.1	-12.6
CCc1cccc(C)c1NC(=O)C1CCN(c2nnc(C)c3c(C)n(-c4ccccc4)nc23)CC1	nt	0.0	1.4	-2.4	-13.5

From PubChem BioAssay
